# Test results published in the supplement of paper PMC6658780.
# Counter-ions that a name gives are not always drawn. ± gives the standard deviation of the averaged measurements.
# Test system: Escherichia coli ATCC BAA-2469
# Assay: percent growth inhibition of drug + antibiotic vs DMSO control; higher = more growth inhibition
# Details: antibiotic (0.125x MIC): gentamicin; 7 µM
# Experimental: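 Prestwick drugs tested at 20 uM and 7 uM with an antibiotic at 0.125x MIC (16 mg/L when MIC >128 mg/L) against E. coli ATCC BAA-2469 (NDM-1) in CAMHB, 384-well plates, duplicate runs. Percent growth inhibition was computed from OD600 (24 h minus 0 h) relative to DMSO wells. Drug + DMSO-only wells are also given. […]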
row,SMILES,percent growth inhibition [%]
1,Cn1c(=O)c2c(ncn2C)n(C)c1=O [Caffeine],1.53 ± 7.1
2,COc1cc(NS(=O)(=O)c2ccc(N)cc2)nc(OC)n1 [Sulfadimethoxine],1.55 ± 1.5
3,CC(=O)c1ccc2c(c1)N(CCCN1CCC(CCO)CC1)c1ccccc1S2 [Piperacetazine],2.86 ± 2.4
4,C#C[C@]1(O)CC[C@H]2[C@@H]3CCC4=C(CCC(=O)C4)[C@H]3CC[C@@]21C [Norethynodrel],4.39 ± 3.6

# Same assay, conditions: antibiotic (0.125x MIC): gentamicin; 20 µM
row,SMILES,percent growth inhibition [%]
1,Cc1c(OCC(F)(F)F)ccnc1C[S+]([O-])c1nc2ccccc2[nH]1 (centres undefined) [Lansoprazole],12.5 ± 18
2,CC1CS(=O)(=O)CCN1/N=C/c1ccc([N+](=O)[O-])o1 (centres undefined) [Nifurtimox],2.95 ± 0.97
3,CC1=C(/C=C/C(C)=C/C=C/C(C)=C\C(=O)O)C(C)(C)CCC1 [Isotretinoin],12.7 ± 20

# Test system: Klebsiella pneumoniae KPC-119
# Assay: as above
# Details: antibiotic (0.125x MIC): colistin; 7 µM
row,SMILES,percent growth inhibition [%]
1,CC[C@H]1OC(=O)[C@H](C)[C@@H](O[C@H]2C[C@@](C)(OC)[C@@H](O)[C@H](C)O2)[C@H](C)[C@@H](O[C@@H]2O[C@H](C)C[C@H](N(C)C)[C@H]2O)[C@](C)(O)C[C@@H](C)CN(C)[C@H](C)[C@@H](O)[C@]1(C)O [Azithromycin],40.9 ± 12
2,CC(=O)OC[C@H]1O[C@@H]([S-])[C@H](OC(C)=O)[C@@H](OC(C)=O)[C@@H]1OC(C)=O.CCP(CC)CC.[Au+] [Auranofin],101 ± 3.5
3,CO[C@H]1/C=C/O[C@@]2(C)Oc3c(C)c(O)c4c(c3C2=O)C2=NC3(CCN(CC(C)C)CC3)NC2=C(NC(=O)/C(C)=C\C=C\[C@H](C)[C@H](O)[C@@H](C)[C@@H](O)[C@@H](C)[C@H](OC(C)=O)[C@@H]1C)C4=O [Rifabutin],97.8 ± 1.9
4,NC[C@@H]1O[C@H](O[C@H]2[C@@H](O)[C@H](O[C@@H]3[C@@H](O)[C@H](N)C[C@H](N)[C@H]3O[C@H]3O[C@H](CO)[C@@H](O)[C@H](O)[C@H]3N)O[C@@H]2CO)[C@H](N)[C@@H](O)[C@@H]1O [Paromomycin sulfate],12.7 ± 6.7
5,CCC[C@@H]1C[C@@H](C(=O)N[C@@H]([C@H]2O[C@H](SC)[C@H](O)[C@@H](O)[C@H]2O)[C@H](C)Cl)N(C)C1 [Clindamycin hydrochloride],44.3 ± 4.1
6,CO[C@H]1/C=C/O[C@@]2(C)Oc3c(C)c(O)c4c(O)c(c5c(nc6cc(C)ccn65)c4c3C2=O)NC(=O)/C(C)=C\C=C\[C@H](C)[C@H](O)[C@@H](C)[C@@H](O)[C@@H](C)[C@H](OC(C)=O)[C@@H]1C [Rifaximin],99.23 ± 0.84
7,O=C1OCCN1/N=C/c1ccc([N+](=O)[O-])o1 [Furazolidone],96.1 ± 7
8,CN(C)c1ccc(O)c2c1C[C@H]1C[C@H]3[C@H](N(C)C)C(O)=C(C(N)=O)C(=O)[C@@]3(O)C(O)=C1C2=O [Minocycline hydrochloride],97.33 ± 0.15

# Same assay, conditions: antibiotic (0.125x MIC): colistin; 20 µM
row,SMILES,percent growth inhibition [%]
1,CC[C@H]1OC(=O)[C@H](C)[C@@H](O[C@H]2C[C@@](C)(OC)[C@@H](O)[C@H](C)O2)[C@H](C)[C@@H](O[C@@H]2O[C@H](C)C[C@H](N(C)C)[C@H]2O)[C@](C)(O)C[C@@H](C)CN(C)[C@H](C)[C@@H](O)[C@]1(C)O [Azithromycin],98.78 ± 0.7
2,CC(=O)OC[C@H]1O[C@@H]([S-])[C@H](OC(C)=O)[C@@H](OC(C)=O)[C@@H]1OC(C)=O.CCP(CC)CC.[Au+] [Auranofin],96.14 ± 0.42
3,"CC(C)NCC(O)c1ccc(O)c(O)c1 (single isomer, unassigned; (-)) [(-)-Isoproterenol hydrochloride]",0.725 ± 1.5
4,CO[C@H]1/C=C/O[C@@]2(C)Oc3c(C)c(O)c4c(O)c(c(/C=N/N5CCN(C6CCCC6)CC5)c(O)c4c3C2=O)NC(=O)/C(C)=C\C=C\[C@H](C)[C@H](O)[C@@H](C)[C@@H](O)[C@@H](C)[C@H](OC(C)=O)[C@@H]1C [Rifapentine],93.01 ± 0.93
5,CN(C)CCOC(c1ccc(Cl)cc1)c1ccccn1 (centres undefined) [Carbinoxamine maleate salt],-10.7 ± 4.1
6,CO[C@H]1/C=C/O[C@@]2(C)Oc3c(C)c(O)c4c(c3C2=O)C2=NC3(CCN(CC(C)C)CC3)NC2=C(NC(=O)/C(C)=C\C=C\[C@H](C)[C@H](O)[C@@H](C)[C@@H](O)[C@@H](C)[C@H](OC(C)=O)[C@@H]1C)C4=O [Rifabutin],98.1 ± 2.2
7,CCN1CCC[C@H]1CNC(=O)c1c(O)c(Cl)cc(Cl)c1OC [Raclopride],-4.39 ± 0.64
8,CC[C@H]1OC(=O)[C@H](C)[C@@H](O[C@H]2C[C@@](C)(OC)[C@@H](O)[C@H](C)O2)[C@H](C)[C@@H](O[C@@H]2O[C@H](C)C[C@H](N(C)C)[C@H]2O)[C@](C)(OC)C[C@@H](C)C(=O)[C@H](C)[C@@H](O)[C@]1(C)O [Clarithromycin],3.22 ± 2.8
9,O=c1[nH]c(=O)n([C@H]2C[C@H](O)[C@@H](CO)O2)cc1F [Floxuridine],98.9 ± 1.5
10,O=C1OCCN1/N=C/c1ccc([N+](=O)[O-])o1 [Furazolidone],99.62 ± 0.88
11,Clc1ccc(CCC(Cn2ccnc2)Sc2c(Cl)cccc2Cl)cc1 (centres undefined) [Butoconazole nitrate],6.76 ± 0.1
12,CCCCCCCCCCCCCCCC[N+](C)(C)CCN(Cc1ccc(OC)cc1)c1ncccn1 [Thonzonium bromide],98.2 ± 3.1
13,OCCOCCN1CCN(C2=Nc3ccccc3Sc3ccccc32)CC1 [Quetiapine hemifumarate],-8.06 ± 1.8
14,CN(C)c1ccc(O)c2c1C[C@H]1C[C@H]3[C@H](N(C)C)C(O)=C(C(N)=O)C(=O)[C@@]3(O)C(O)=C1C2=O [Minocycline hydrochloride],97.8 ± 1.9
